The panel holds about 83,000 compounds, 20% with a hit somewhere; the sample as a whole holds those more often.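 Results are percent growth after 48 hours of single-concentration exposure. 100 means growth as in untreated cells, lower positive values show inhibition; negative values down to -100 show cell death.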 Activity calls are given as the source filed them. The calls were made as follows: active = growth percent below 10; inactive = the rest.
Key:
Assay in all cases: NCI-60 one-dose screen, 48 h (100 = growth as untreated, 0 = no growth, -100 = all killed)
SR leukemia = settings: 10 µM unless noted
RPMI-8226 leukemia = settings: 10 µM
OVCAR-8 ovarian = settings: 10 µM unless noted
OVCAR-5 ovarian = settings: 10 µM unless noted
SK-OV-3 ovarian = settings: 10 µM
IGROV1 ovarian = settings: 10 µM unless noted
OVCAR-3 ovarian = settings: 10 µM unless noted
HS 578T breast = settings: 10 µM unless noted
NCI/ADR-RES ovarian = settings: 10 µM unless noted
T-47D breast = settings: 10 µM
BT-549 breast = settings: 10 µM unless noted
MDA-MB-435 melanoma = settings: 10 µM unless noted
SW-620 colon = settings: 10 µM unless noted
MCF7 breast = settings: 10 µM unless noted
HCT-116 colon = settings: 10 µM unless noted
HCC-2998 colon = settings: 10 µM unless noted
KM12 colon = settings: 10 µM unless noted
OVCAR-4 ovarian = settings: 10 µM unless noted

Measured: growth

COc1ccc(Cn2c(Br)c3c(c2-c2cc(OC)c(OC)c(OC)c2)CCc2sc(N)nc2-3)cc1
active: SR leukemia 4.41% | SK-OV-3 ovarian 3.83% | OVCAR-3 ovarian -25.5% | HS 578T breast 8.13% | NCI/ADR-RES ovarian 3.87% | MDA-MB-435 melanoma -40.1% | HCT-116 colon 6.12%
inactive: RPMI-8226 leukemia 21.2% | OVCAR-8 ovarian 12.3% | OVCAR-5 ovarian 37.1% | IGROV1 ovarian 36.7% | T-47D breast 59.7% | BT-549 breast 44.2% | SW-620 colon 19% | MCF7 breast 10.1% | HCC-2998 colon 12.4% | KM12 colon 27.2%

CCCCC1COc2cccc3c(SCC(=O)N(C)c4cccc5ccccc45)cc[n+]1c23 (stereo not given)
inactive: SR leukemia 96.1% | RPMI-8226 leukemia 89.5% | OVCAR-8 ovarian 102% | OVCAR-5 ovarian 112% | OVCAR-4 ovarian 99% | IGROV1 ovarian 111% | OVCAR-3 ovarian 107% | HS 578T breast 108% | NCI/ADR-RES ovarian 104% | BT-549 breast 102% | MDA-MB-435 melanoma 103% | SW-620 colon 105% | MCF7 breast 91.7% | HCT-116 colon 82.5% | HCC-2998 colon 90.3% | KM12 colon 112%

CCOC(=O)c1cnn(CC(O)c2ccc(F)cc2)c1NC(=O)Nc1ccccc1F (stereo not given)
inactive: SR leukemia 105% | RPMI-8226 leukemia 82.9% | OVCAR-8 ovarian 104% | OVCAR-5 ovarian 101% | OVCAR-4 ovarian 81.7% | IGROV1 ovarian 101% | OVCAR-3 ovarian 107% | HS 578T breast 97.3% | BT-549 breast 80.1% | MDA-MB-435 melanoma 102% | SW-620 colon 101% | MCF7 breast 93.1% | HCT-116 colon 89.4% | HCC-2998 colon 115% | KM12 colon 94.3%

Cc1nc2ccc(Cl)cc2n1C
inactive: SR leukemia 96.7% | RPMI-8226 leukemia 97.4% | OVCAR-8 ovarian 101% | OVCAR-5 ovarian 103% | OVCAR-4 ovarian 114% | IGROV1 ovarian 106% | OVCAR-3 ovarian 109% | HS 578T breast 99.6% | NCI/ADR-RES ovarian 112% | BT-549 breast 103% | MDA-MB-435 melanoma 109% | SW-620 colon 108% | MCF7 breast 102% | HCT-116 colon 109% | HCC-2998 colon 111% | KM12 colon 104%

COc1ccc(Nc2[nH]n(C3=Nc4ccccc4Sc4ccccc43)c(=O)c2C#N)cc1
inactive: SR leukemia 70.8% | RPMI-8226 leukemia 37% | OVCAR-8 ovarian 40.2% | OVCAR-5 ovarian 102% | OVCAR-4 ovarian 47.5% | IGROV1 ovarian 55.1% | OVCAR-3 ovarian 52.4% | NCI/ADR-RES ovarian 45.2% | T-47D breast 17.9% | BT-549 breast 52.8% | MCF7 breast 30.7% | HCT-116 colon 30.6% | HCC-2998 colon 40.8% | KM12 colon 43.8%

COc1ccc(OC2=CC(=O)c3ccc(C)nc3C2=O)cc1
inactive: SR leukemia 51.2% | RPMI-8226 leukemia 79.7% | OVCAR-8 ovarian 80.7% | OVCAR-5 ovarian 114% | IGROV1 ovarian 87.8% | OVCAR-3 ovarian 72.3% | HS 578T breast 83.2% | NCI/ADR-RES ovarian 87.5% | T-47D breast 79.9% | BT-549 breast 90.7% | MDA-MB-435 melanoma 83% | SW-620 colon 94.9% | MCF7 breast 72.4% | HCT-116 colon 74.3% | HCC-2998 colon 102% | KM12 colon 81.3%

Cc1nc2cc(Nc3nc(Nc4ccc(F)cc4)nc(N4CCN(C)CC4)n3)ccc2n1Cc1ccccc1
inactive: OVCAR-5 ovarian 42.9% | SK-OV-3 ovarian 68.7% | IGROV1 ovarian 24.6% | NCI/ADR-RES ovarian 43.1% | SW-620 colon 15.6% | MCF7 breast 17.9% | KM12 colon 17%
active: SR leukemia -21.6% | RPMI-8226 leukemia -40.2% | OVCAR-4 ovarian -7.19% | OVCAR-3 ovarian -35.6% | HS 578T breast -19.4% | T-47D breast -10.7% | BT-549 breast -49.9% | MDA-MB-435 melanoma 0.19% | HCT-116 colon -16.3% | HCC-2998 colon -14.8%

O=c1oc2ccccc2cc1-c1csc(N/N=C/c2cc3ccccc3nc2Cl)n1
inactive: SR leukemia 129% | RPMI-8226 leukemia 108% | OVCAR-8 ovarian 103% | OVCAR-5 ovarian 98.6% | IGROV1 ovarian 93.3% | OVCAR-3 ovarian 108% | HS 578T breast 107% | NCI/ADR-RES ovarian 99.7% | T-47D breast 90.8% | BT-549 breast 105% | MDA-MB-435 melanoma 95.7% | SW-620 colon 106% | MCF7 breast 90.7% | HCT-116 colon 105% | HCC-2998 colon 102% | KM12 colon 100%

COc1ccc(-c2c(-c3cc4c(c(OC)c3OC)OCO4)noc2N)cc1
active: OVCAR-3 ovarian -38.1% | NCI/ADR-RES ovarian 2.53% | MDA-MB-435 melanoma -32.1%
inactive: SR leukemia 10.9% | RPMI-8226 leukemia 17.3% | OVCAR-8 ovarian 32.1% | OVCAR-4 ovarian 55% | IGROV1 ovarian 46.3% | HS 578T breast 16% | T-47D breast 47.5% | BT-549 breast 60.1% | SW-620 colon 17.9% | MCF7 breast 19.7% | HCT-116 colon 22.2% | HCC-2998 colon 20.6% | KM12 colon 18.9%

FC(F)(F)Oc1ccc2c(c1)C[C@H]1C[C@@H](c3ccoc3)N2O1
inactive: SR leukemia 98.3% | RPMI-8226 leukemia 92.3% | OVCAR-8 ovarian 101% | OVCAR-5 ovarian 91.5% | SK-OV-3 ovarian 106% | IGROV1 ovarian 108% | OVCAR-3 ovarian 112% | NCI/ADR-RES ovarian 98.3% | T-47D breast 94.8% | BT-549 breast 112% | MDA-MB-435 melanoma 88.8% | SW-620 colon 110% | MCF7 breast 98.6% | HCT-116 colon 107% | HCC-2998 colon 97.5% | KM12 colon 103%

CN1CCN(c2ccc3nc(-c4ccc5nc(-c6ccc(C(F)(F)F)cc6)[nH]c5c4)[nH]c3c2)CC1
inactive: OVCAR-8 ovarian 65.5% | OVCAR-5 ovarian 110% | IGROV1 ovarian 71.2% | HS 578T breast 26.4% | NCI/ADR-RES ovarian 102% | T-47D breast 57.9% | BT-549 breast 84.6% | HCT-116 colon 21.1% | HCC-2998 colon 87.2% | KM12 colon 49.7%
active: SR leukemia -18.5% | RPMI-8226 leukemia -9.04% | OVCAR-3 ovarian -17.3% | SW-620 colon 1.32% | MCF7 breast 4.4%

CC(=O)OC[C@]1(C)C=C2C(=O)[C@](C)(O)C3(CC3)C(C)=C2[C@H]1OC(C)=O
inactive: SR leukemia 62.8% | RPMI-8226 leukemia 84.1% | OVCAR-8 ovarian 75.9% | OVCAR-5 ovarian 91.3% | IGROV1 ovarian 91.1% | OVCAR-3 ovarian 94.9% | HS 578T breast 96% | NCI/ADR-RES ovarian 75% | T-47D breast 73.6% | BT-549 breast 72.6% | MDA-MB-435 melanoma 95.4% | SW-620 colon 88.2% | MCF7 breast 57.1% | HCT-116 colon 62.3% | HCC-2998 colon 81.8% | KM12 colon 78.4%

CCOC(=O)c1c(Cl)c2c(n1Cc1cc(OC)cc(OC)c1)-c1oncc1CCC2
inactive: OVCAR-8 ovarian 38.9% | OVCAR-5 ovarian 49.5% | SK-OV-3 ovarian 27.5% | HS 578T breast 29.6% | T-47D breast 51.7% | BT-549 breast 69.9% | SW-620 colon 16.8% | MCF7 breast 10.7% | HCT-116 colon 23.9% | HCC-2998 colon 55% | KM12 colon 29.6%
active: SR leukemia 4.7% | RPMI-8226 leukemia 9.5% | OVCAR-3 ovarian -17.6% | MDA-MB-435 melanoma -53%

CCCCCCCCCCCCCCn1c2ccccc2c2c3c(c4c5cc(OC)ccc5oc4c21)C(=O)NC3=O
inactive: SR leukemia 114% | RPMI-8226 leukemia 112% | OVCAR-8 ovarian 103% | OVCAR-5 ovarian 100% | IGROV1 ovarian 106% | OVCAR-3 ovarian 110% | HS 578T breast 95.6% | T-47D breast 104% | BT-549 breast 101% | MDA-MB-435 melanoma 103% | SW-620 colon 104% | MCF7 breast 102% | HCT-116 colon 105% | HCC-2998 colon 107% | KM12 colon 102%

COc1c(Cl)ccc2c(-c3nc4cc(Cl)c(F)cc4s3)cc(=O)oc12
active: IGROV1 ovarian -59.8%
inactive: SR leukemia 23.2% | RPMI-8226 leukemia 49% | OVCAR-8 ovarian 62.5% | OVCAR-5 ovarian 96.5% | SK-OV-3 ovarian 104% | OVCAR-3 ovarian 75.5% | HS 578T breast 100% | NCI/ADR-RES ovarian 33% | BT-549 breast 107% | MDA-MB-435 melanoma 102% | SW-620 colon 90.9% | MCF7 breast 96.2% | HCT-116 colon 88.4% | HCC-2998 colon 108% | KM12 colon 79.4%

COC(=O)c1c2c(c(C)[n+]([O-])c1C)C(=O)C=C(NCc1cccc(OC)c1)C2=O
active: SR leukemia -8.2% | RPMI-8226 leukemia -35.5% | OVCAR-8 ovarian -23.7% | OVCAR-5 ovarian -90.3% | IGROV1 ovarian -64% | OVCAR-3 ovarian -51% | HS 578T breast -22.2% | NCI/ADR-RES ovarian -25.6% | T-47D breast -43.9% | BT-549 breast -95% | MDA-MB-435 melanoma -94.7% | SW-620 colon -41.2% | MCF7 breast -65.4% | HCT-116 colon -60.1% | HCC-2998 colon -64.7% | KM12 colon -21.1%

COC(=O)c1c2c(c(C)[n+]([O-])c1C)C(=O)C=C(NCc1ccc(F)c(Cl)c1)C2=O
active: SR leukemia -1.19% | RPMI-8226 leukemia -32.7% | OVCAR-8 ovarian -21.2% | OVCAR-5 ovarian -91.8% | IGROV1 ovarian -55.2% | OVCAR-3 ovarian -41.4% | HS 578T breast -24.2% | NCI/ADR-RES ovarian -18.6% | T-47D breast -41.9% | BT-549 breast -96.9% | MDA-MB-435 melanoma -96.9% | SW-620 colon -29.6% | MCF7 breast -61.9% | HCT-116 colon -48.6% | HCC-2998 colon -59.3% | KM12 colon -16.5%

CC(C)(C)[Si](C)(C)OC1[C@@H](COC(=O)NC(=O)CCl)O[C@@H](n2cnc3c(N)ncnc32)[C@H]1O[Si](C)(C)C(C)(C)C (stereo not given in full)
inactive: OVCAR-5 ovarian 77.4% | OVCAR-4 ovarian 36.9% | SK-OV-3 ovarian 87.8% | HS 578T breast 74.5% | NCI/ADR-RES ovarian 46.6% | T-47D breast 76.3% | MCF7 breast 10.6% | HCT-116 colon 11.2% | HCC-2998 colon 56% | KM12 colon 19.9%
active: SR leukemia -57.5% | RPMI-8226 leukemia -29.5% | IGROV1 ovarian -68.3% | OVCAR-3 ovarian 0.626% | BT-549 breast -17.9% | MDA-MB-435 melanoma -28.2% | SW-620 colon -21.8%

NS(=O)(=O)c1ccc(C(=O)N/N=C(\CS(=O)(=O)c2ccccc2)c2cc3cc(Br)ccc3o2)cc1
inactive: SR leukemia 127% | RPMI-8226 leukemia 98.3% | OVCAR-8 ovarian 75.2% | OVCAR-5 ovarian 99.8% | IGROV1 ovarian 92.5% | OVCAR-3 ovarian 94.5% | HS 578T breast 80.7% | NCI/ADR-RES ovarian 98% | T-47D breast 88.1% | BT-549 breast 101% | SW-620 colon 94.6% | MCF7 breast 72.3% | HCT-116 colon 90.5% | HCC-2998 colon 94.2% | KM12 colon 85.6%

Reference: PubChem BioAssay (NCI)
